Compounds with a hit are over-represented: about 3.9% of the library has one in this group of screens.
SKKanGAS inh = inhibitors of SKKanGAS S. pyogenes growth in kanamycin (SK-promoter or general growth effect); inhibition, % at 7.5 µM; actives 1.3% (n = 300,000); AID 1662; BacTiter-Glo, 6 h;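 active means mean replicate score, as percent of positive control median, at least 50; inconclusive means mean below 50 but one replicate at or above 50; inactive means mean and every replicate below 50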;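 further: strain carries kanamycin resistance gene driven by streptokinase promoter and grows in 40 µg/ml kanamycin; loss of luminescence reflects streptokinase promoter inhibition or plain growth inhibition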
PHOSPHO1 inh = inhibitors of human PHOSPHO1 phosphatase; Q8TCT1; recombinant PHOSPHO1, absorbance phosphatase assay; inhibition, % at 13.3 µM; actives 1.1% (n = 290,000); AID 1565; in the data active means inhibition above about 60%
Target sequence (Q8TCT1 whole entry, looked up): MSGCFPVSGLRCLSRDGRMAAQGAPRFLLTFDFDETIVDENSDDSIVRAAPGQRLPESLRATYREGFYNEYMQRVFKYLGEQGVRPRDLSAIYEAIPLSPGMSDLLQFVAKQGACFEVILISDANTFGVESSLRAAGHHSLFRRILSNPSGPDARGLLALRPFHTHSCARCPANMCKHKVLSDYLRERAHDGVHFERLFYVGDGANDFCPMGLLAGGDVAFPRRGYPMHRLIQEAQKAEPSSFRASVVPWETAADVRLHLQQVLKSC
WT yeast gro inh = growth inhibition of WT yeast, mitochondrial fusion screen; mitochondrial fusion phenotypic screen, WT strain; inhibition, % at 10 µM; actives 2.1% (n = 190,000); in the data active means inhibition above about 58%; tested in S. cerevisiae
Platelet DG rel = platelet dense granule release activity; human platelet-rich plasma, SFLLRN dense granule ATP release, luminescence; inhibition, %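 (compounds screened at 7.5 µM in platelet-rich plasma)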; actives 0.22% (n = 300,000);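 active means mean replicate score, as percent of positive control, at or above 50; inconclusive means mean below 50 but at least one replicate at or above 50; inactive means mean and every replicate below 50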
TPT1 inh = C. albicans TPT1 enzyme inhibition; recombinant caTPT1, FP RNA substrate dephosphorylation; inhibition, % at 5 µM; actives 0.81% (n = 300,000); AID 1962;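 active means inhibition above the mean of all tested compounds plus 3 SD, set per screening campaign, cut at about 24% in these data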
Rtt109 HAT inh = inhibitors of Candida albicans Rtt109/Vps75 histone acetyltransferase | inhibition, % at 34.9 µM | Q5AAJ8 | AID 540336 | actives 0.16% (n = 330,000) | purified Rtt109/Vps75, ThioGlo CoA-SH fluorescence, 4 h;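 active means inhibition of at least 50% in every replicate; inconclusive means best replicate reaches 50% inhibition but some replicates fall short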
Target sequence (Q5AAJ8 whole entry, looked up): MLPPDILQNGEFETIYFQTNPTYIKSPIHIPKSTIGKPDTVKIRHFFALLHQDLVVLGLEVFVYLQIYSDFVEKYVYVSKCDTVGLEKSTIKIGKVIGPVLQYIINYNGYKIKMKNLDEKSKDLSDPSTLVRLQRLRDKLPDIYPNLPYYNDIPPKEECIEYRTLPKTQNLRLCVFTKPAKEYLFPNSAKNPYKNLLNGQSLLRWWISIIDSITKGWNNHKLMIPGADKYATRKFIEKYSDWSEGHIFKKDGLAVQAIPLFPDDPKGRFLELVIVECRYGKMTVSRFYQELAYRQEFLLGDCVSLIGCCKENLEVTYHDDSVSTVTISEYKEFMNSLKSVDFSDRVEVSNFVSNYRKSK
Large screens that a line does not name were inactive.

Oc1c(Br)cc(Br)cc1CNc1ccc(F)cc1	SKKanGAS inh inconclusive, WT yeast gro inh 83.0
COC(=O)c1cn(C(=O)OC)c2ccccc12	WT yeast gro inh 66.3
CC1CCc2c(sc3nc(C4CC4)nc(N4CCN(C(=O)c5ccco5)CC4)c23)C1 (centres undefined)	SKKanGAS inh 58 (no result: PHOSPHO1 inh, WT yeast gro inh)
Cc1cccc(NS(=O)(=O)c2ccc(C)c(C(=O)NNC(=O)c3csc(N4CCOCC4)n3)c2)c1	none (no result: SKKanGAS inh, PHOSPHO1 inh, WT yeast gro inh, Platelet DG rel, TPT1 inh)
Cc1ccc(NC(=O)N/C=C/c2ccco2)c(C)c1	none
COC(=O)c1ccc(Oc2nc(C)cc(Oc3ccccc3)n2)cc1	Platelet DG rel inconclusive
Nc1nonc1C(=O)NCCNC(=O)c1ccc(Cl)cc1	none (no result: WT yeast gro inh)
Cn1c(CN2CCCCC2)nc2cc(NC(=O)c3ccc(Cl)cc3)ccc21	WT yeast gro inh 70.5
COc1ccc(/C=N/n2cnc3c([nH]c4ccc(C)cc43)c2=O)cc1CN1CCCC1	none (no result: WT yeast gro inh)
CC(C)=CCc1c(O)ccc(C2COc3c(CC=C(C)C)c(O)cc(O)c3C2=O)c1O (centres undefined)	SKKanGAS inh 51 (no result: PHOSPHO1 inh, WT yeast gro inh)
CCCCn1c(SCC(=O)OCC)nc2c(sc(=S)n2-c2ccccc2OC)c1=O	none (no result: WT yeast gro inh)
COC(=O)c1ccc(N/N=C/c2cc([N+](=O)[O-])cc(OC)c2O)cc1	none
O=C(CSc1ccc(-c2cccnc2)nn1)Nc1ccc(F)c(F)c1	none (no result: WT yeast gro inh)
C=CCCC(=O)Nc1nc(C)c(-c2csc(Nc3cc(Cl)ccc3OC)n2)s1	PHOSPHO1 inh 98.7
CCOC(=O)[C@@H]1[C@H]2COc3ccc(Br)cc3[C@H]2N2C(=O)N(c3cccc(Cl)c3)C(=O)[C@]12C	none (no result: WT yeast gro inh)
Cc1ccccc1NC(=O)C1c2cccc[n+]2CC(=O)N1c1c(C)cccc1C (centres undefined)	PHOSPHO1 inh 94.9
Cc1ccc(Cn2nc(C)c(C(=O)NCC(c3ccc(F)cc3)N3CCOCC3)c2Cl)cc1 (centres undefined)	none (no result: SKKanGAS inh, PHOSPHO1 inh, WT yeast gro inh, Platelet DG rel, TPT1 inh)
Cc1ccc(-c2csc(NC(=O)c3ccc(-c4ccccc4)cc3)n2)o1	WT yeast gro inh 77.5
CC(C)N(C(=S)Nc1cccc(C(F)(F)F)c1)C(C)c1ccccn1 (centres undefined)	WT yeast gro inh 74
CCOC(=O)N1CCN(C(=O)c2ccc3c(c2)N(Cc2cc(C)ccc2C)C(=O)c2ccccc2S3=O)CC1 (centres undefined)	none (no result: WT yeast gro inh)
Cn1c(Cc2cccs2)nnc1SCC(=O)N1CCCc2ccccc21	none
C(=N\Nc1nc(-c2ccccn2)nc2ccccc12)/c1ccccc1	SKKanGAS inh 98.0 (no result: WT yeast gro inh, Rtt109 HAT inh)
CCN(Cc1ccccc1)C(=O)CN1C(=O)COc2ccc(S(=O)(=O)NC3CCCC3)cc21	PHOSPHO1 inh 62.9 (no result: WT yeast gro inh)
COc1ccccc1N1CC(C(=O)OCC(=O)Nc2c(C)cccc2C)CC1=O (centres undefined)	none (no result: WT yeast gro inh)
COC(=O)c1sc(N2C(=O)C(O)=C(C(=O)c3ccc(C)o3)C2c2ccc(F)cc2)nc1C (centres undefined)	TPT1 inh 26 (no result: Rtt109 HAT inh)
O=C1CS(=O)(=O)c2ccccc2N1	none (no result: WT yeast gro inh)
COc1ccc(C(=O)OC2C(OC)OCC(O)C2O)cc1 (centres undefined)	none (no result: SKKanGAS inh, PHOSPHO1 inh, WT yeast gro inh, Platelet DG rel, TPT1 inh)
O=C(c1ccccc1)N1CCCC(c2ccc(Cl)cc2)=N1	none
Cc1ccccc1CN1CCC(n2nccc2NC(=O)CCOc2ccccc2)CC1	none (no result: WT yeast gro inh)
CN(C(=O)c1cccc(NC(=O)Cc2ccc(NC(=O)C3CCCN(C(=O)C4CC4)C3)cc2)c1)C1CCC1 (centres undefined)	none (no result: SKKanGAS inh, PHOSPHO1 inh, WT yeast gro inh, Platelet DG rel, TPT1 inh)
C/C(=N\NC(=O)COc1ccccc1-c1ccccc1)c1ccccn1	SKKanGAS inh 83.3, WT yeast gro inh 71.8
CCN1C(=O)[C@H]2[C@@H](c3ccc(-c4ccc(Cl)c(Cl)c4)c(OC)c3)N[C@@](Cc3ccccc3)(C(=O)OC)[C@H]2C1=O	none (no result: PHOSPHO1 inh, WT yeast gro inh)
O=C(CN1C(=O)NC2(CCCCCCC2)C1=O)NC1CCCc2ccccc21 (centres undefined)	PHOSPHO1 inh 173
C=CCn1c(O)c(N=NC(=O)c2ccccc2NS(=O)(=O)c2cccs2)c2ccccc21	none
NS(=O)(=O)c1ccc(N2N=C(c3ccccc3)CC2c2cccc(F)c2)cc1 (centres undefined)	WT yeast gro inh 84.7
CCCC(=O)NC(c1ccc(N(C)C)cc1)c1ccc2cccnc2c1O (centres undefined)	none (no result: WT yeast gro inh)
COc1ccc2[nH]c3c(=O)n(CCCCC(=O)N4CCCC4)c(=S)[nH]c3c2c1	PHOSPHO1 inh 100
COc1ccc(C2C(C#N)=C(SCC(=O)Nc3ccc(C)cc3)NC3=C2C(=O)CC(C)(C)C3)cc1 (centres undefined)	PHOSPHO1 inh 89
COc1cc2nc(CN3CCN(S(=O)(=O)c4cc(C)ccc4C)CC3)[nH]c(=O)c2cc1OC	none (no result: SKKanGAS inh, PHOSPHO1 inh, WT yeast gro inh, Platelet DG rel, TPT1 inh)
S=c1[nH]nc(-c2ccncc2)n1/N=C/c1cn(-c2ccccc2)nc1-c1ccccc1	SKKanGAS inh 50.8, PHOSPHO1 inh 90.4 (no result: WT yeast gro inh, Rtt109 HAT inh)
Cc1cc(NO)nc(-c2ccc(Br)cc2)n1	PHOSPHO1 inh 96
CCC1(C)Cc2c(sc3c2c(=O)n(-c2ccccc2)c(=O)n3C)CO1 (centres undefined)	PHOSPHO1 inh 76.8 (no result: SKKanGAS inh, Platelet DG rel)
O=C(Nc1ccc(C(=O)O)cc1)Nc1ccc([N+](=O)[O-])cc1	none (no result: WT yeast gro inh)
CCn1c(-c2csc(C(C)C)c2)n[nH]c1=S	none
Cc1nn(-c2ccccc2)c(Cl)c1C1C(C#N)=C(N)OC2=C1C(=O)CC(C)(C)C2 (centres undefined)	SKKanGAS inh 84.9
COC(=O)c1c(NC(NC(=O)C(C)C)C(Cl)(Cl)Cl)sc2c1CCC2 (centres undefined)	WT yeast gro inh 59.7
NC1=NC(c2ccccc2)CC(=O)N1 (centres undefined)	none (no result: SKKanGAS inh, PHOSPHO1 inh, WT yeast gro inh, Platelet DG rel, TPT1 inh)
Cc1ccccc1NC1=C(Cl)C(=O)N(C2CCCCC2)C1=O	WT yeast gro inh 69
Nc1nonc1-n1nnc(C(=O)N/N=C/c2ccc(OCc3ccccc3)cc2)c1CN1CCCCC1	none (no result: WT yeast gro inh)
CC(C)CCn1c(O)c(N=Nc2ccccn2)c2ccccc21	WT yeast gro inh 67.9
O=C(CCNS(=O)(=O)c1cccc(C(F)(F)F)c1)NC1CC1	none (no result: SKKanGAS inh, PHOSPHO1 inh, WT yeast gro inh, Platelet DG rel, TPT1 inh)
C/C(=N\NC(=S)NCc1ccccc1)c1cccc(Br)c1	SKKanGAS inh 56, WT yeast gro inh 70
COC(=O)c1ccc2c(c1)S(=O)(=O)NC(=NCc1ccco1)S2	PHOSPHO1 inh 75.3
CCOC(=O)C1=C(C)N=c2s/c(=C/c3ccc(OCC(=O)O)cc3)c(=O)n2C1c1cc(OC)c(OC)c(OC)c1 (centres undefined)	Rtt109 HAT inh 68 (no result: WT yeast gro inh)
CC1(C)CC(=O)C2=C(C1)c1c(ccc3ccccc13)NC2c1ccc(C(=O)O)cc1 (centres undefined)	none (no result: WT yeast gro inh)
O=C1C=CC(c2ccccc2)(c2ccccc2)CC1	none (no result: SKKanGAS inh, PHOSPHO1 inh, WT yeast gro inh, Platelet DG rel, TPT1 inh)
Cc1ccc(OCc2cc(C(=O)N(C)CCc3ccccn3)no2)cn1	none (no result: WT yeast gro inh)
COc1cccc(S(=O)(=O)Nc2ccc3c(c2)OCCO3)c1	none (no result: WT yeast gro inh, TPT1 inh)
O=C(NC(=S)NCc1ccco1)c1ccccc1[N+](=O)[O-]	none (no result: WT yeast gro inh)
O=C(CN1C(=O)NC2(CCCC2)C1=O)N1CCN(c2ccccc2Cl)CC1	none (no result: PHOSPHO1 inh, WT yeast gro inh)
COCCN(Cc1nc2ccccc2c(=O)[nH]1)C(=O)COc1c(C)cc(Cl)cc1C	none (no result: SKKanGAS inh, PHOSPHO1 inh, WT yeast gro inh, Platelet DG rel, TPT1 inh)
O=C1Nc2c(Cl)cc(Cl)cc2C1=O	none (no result: SKKanGAS inh, PHOSPHO1 inh, WT yeast gro inh, Platelet DG rel, TPT1 inh)
COc1ccc(-n2cnc3scc(-c4ccc(OC)c(OC)c4)c3c2=O)cc1	Rtt109 HAT inh 62
CCOC(=O)c1ccc2c(c1)C1C=CCC1C(C(=O)OCC)N2 (centres undefined)	none (no result: WT yeast gro inh)
COc1cc(OC)c(-n2cc(-c3ccc(OC)c(OC)c3)[nH]c2=S)cc1Cl	none (no result: WT yeast gro inh, TPT1 inh)

Source: PubChem (several laboratories)
